Mot1-301 SUMO: SUMOylation pathway inhibition by Mot1-301 growth rescue. S. cerevisiae Mot1-301 growth rescue, ATP luminescence, 38.5C; percent above DMSO median, 100 means doubled. growth rescue, % at 18.8 µM. hit rate 1% among 320,000. AID 2716;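 active means every valid replicate shows activation above 250% relative to neutral control wells; inactive means the rest, any valid replicate at or below 250%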;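 further: OY570 slx delta 5 strain wells were the positive control but not used for scaling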
NALP3 yeast inh: blocks the NALP3 inflammasome reconstituted in yeast; hit rate 0.39% among 330,000; inhibition, % at 10 µM; Yeast reconstituted NLRP3/ASC/caspase-1, beta-gal luminescence, 24 h;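 active means inhibition of 50% or more; inactive means inhibition below 50%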;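 further: plate controls were induced DMSO wells for no effect and uninduced yeast grown without galactose for full effect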
PolyA inh: inhibitors of polyadenylation in S. cerevisiae; AID 1875; hit rate 0.02% among 300,000; S. cerevisiae SKY197-pL101 polyadenylation reporter, beta-gal luminescence; efflux-impaired pdr1/pdr3 knockout yeast; score 100 = 6 SD above DMSO; activity score, % at 12 µM;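 active means lowest replicate activity score at least 50, where 100 means six control SD above control mean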;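 further: yeast exposed to compound for 9 h at 30 °C; higher score means more reporter readthrough which indicates perturbed polyadenylation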
NALP1 yeast inh: blocks the NALP1 inflammasome reconstituted in yeast. inhibition, % at 10 µM. hit rate 0.61% among 280,000. S. cerevisiae NALP1/ASC/caspase-1 growth, X-gal OD620, 72 h. AID 2071; in the data active means inhibition mostly above about 24%, no sharp cut-off; inactive means mostly below about 32%
Yeast Mot1 SUMO: yeast SUMO pathway inhibition in dose response | S. cerevisiae Mot1-301 galactose growth, ATP luminescence, 24 h; -100 = growth of slx-deleted rescue strain | growth activity, percent, % at 42 µM | 2,300 tested, under 10 active | shares compounds with Mot1-301 SUMO;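 active means Signal drops as the depositor expects, and the fitted half-maximal dose is no more than ten times the top valid tested dose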;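 further: more negative values mean stronger growth rescue toward the control strain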
* = called active by the depositor; x = no result given; + = active, no number; ! = not confirmed by another sample. Shown are actives, neighbours in structure and some others; about 1.8% of the full set was active somewhere.

SMILES | Mot1-301 SUMO | NALP3 yeast inh | PolyA inh | NALP1 yeast inh | Yeast Mot1 SUMO
CC(NC(=O)c1ccc(CS(C)(=O)=O)cc1)c1ccc(-c2ccccc2)cc1 (stereo unspecified) | -11.3 | -0.5 | 11.9 | -6.7 | x
CC[C@H]1CCCCc2ccccc2[C@@H](C(=O)C[C@@H](O)CC(C)=O)OC1=O | 527.0* | -5.9 | x | x | -0.7
CCOC(=O)c1ccccc1NC(=O)C1CCCO1 (stereo unspecified) | -3.2 | 22.7 | -4.9 | 0.0 | x
CC1(OC(=O)CCc2ccccc2)C(=O)C=C2C=C(c3ccc(C#N)cc3)N(CC3CC3)C=C2C1=O (stereo unspecified) | 588.6* | -3.2 | -13.3 | x | 0.2
Cc1cc(NC(=O)COC(=O)c2oc3c(ccc4ccccc43)c2C)no1 | 7.3 | 1.8 | -5.1 | 34.6 | x
Cc1cc2ncc(C(=O)N=CN(C)C)cn2n1 | 498.2* | -11.6 | -12.3 | 6.3 | 0.0
Cc1cc(C)cc(N=C2NC(=O)/C(=C/c3cccs3)S2)c1 | 4.3 | 17.7 | -24.0 | 32.5 | x
C/C(CC(=O)Nc1cccc(Cl)c1Cl)=N\NC(=O)c1ccccc1C | 452.0* | 20.0 | 7.5 | 9.8 | 0.1
CCOc1ccc(NC(=O)Nc2ccc3nsnc3c2)cc1 | + | 15.1 | -4.7 | 8.7 | 0.6
O=C(NCCN1CCOCC1)Nc1ccc(Cl)cc1Cl | 901.4* | 14.9 | 11.6 | 0.7 | 0.9
COc1ccccc1C=NNC(=O)c1ccccc1OCCOc1ccccc1 | -7.2 | 15.2 | x | x | x
CC(=O)c1cccc(NC(=O)CSC(=O)c2ccccc2)c1 | -7.0 | 8.9 | -8.6 | 31.9 | x
COc1ccc(C(=O)O/N=C(\N)c2ccccc2)cc1OC | 379.8* | 24.0 | 5.7 | 0.1 | -0.3
CC(C)(C)Nc1nc(Cl)nc(N(C#N)CN2C(=O)c3ccccc3S2(=O)=O)n1 | 13.2 | 19.8 | -8.4 | 20.7 | x
Cc1ccc(C)c(OCCCC(=O)O)c1 | 83.2 | -20.6 | 5.8 | 14.2 | x
CCC(Sc1nc2ccccc2c2nc3ccccc3n12)C(=O)NCc1ccco1 (stereo unspecified) | 15.7 | 7.2 | 2.1 | 11.6 | x
CCCOc1ccc(C(=O)NCc2ccco2)cc1 | 684.5* | 23.6 | 8.2 | -2.4 | -0.2
Cc1ccc(-c2nc(-c3cccnc3)no2)cc1 | -13.1 | 26.9 | -12.3 | 14.2 | x
CN(C)c1ccc(C=C2C(=O)OC(C)(C)OC2=O)cc1 | -3.2 | 13.3 | -3.0 | -4.9 | x
CCN(CC)S(=O)(=O)c1cc(NC(=O)COC(=O)CCc2nc3ccccc3s2)ccc1C | 363.1* | 0.9 | 10.4 | 8.1 | 0.4
COc1ccc(S(=O)(=O)N2CCOC23CCN(S(=O)(=O)c2ccc(C)cc2)CC3)cc1 | -10.6 | 22.7 | -5.9 | x | x
CCn1c(SCC(=O)NC2CCCCC2)nnc1-c1cccs1 | 52.0 | 2.0 | 3.0 | -9.8 | x
Nc1cc(C(=O)OCC(=O)N2CCOCC2)ccc1Cl | 398.6* | 17.6 | 21.0 | 11.7 | 0.2
Cc1cc(=O)[nH]c(N/N=C/c2c(O)n(-c3ccccc3)c(=O)c3ccccc23)n1 | -19.0 | 8.9 | 12.7 | 19.6 | x
CC/C(=N\NC(=O)c1nnn(-c2nonc2N)c1-c1cccs1)c1ccccc1 | 370.6* | 8.5 | -0.4 | 23.2 | 0.6
SMILES | Mot1-301 SUMO | NALP3 yeast inh | PolyA inh | NALP1 yeast inh | Yeast Mot1 SUMO
CCC(=O)Nc1nc(CC(=O)Nc2ccccc2OC)cs1 | + | 7.0 | -7.2 | -4.9 | 0.3
CC1(OC(=O)C2CCCC2)C(=O)C=C2C=C(c3ccsc3)OC=C2C1=O (stereo unspecified) | 505.8* | 11.3 | 15.1 | 1.4 | -0.1
Cc1nc(SCC(=O)NCc2cccs2)nc(C)c1C | 8.5 | 5.3 | 2.9 | -17.5 | x
Cn1c(=O)[nH]c(=O)c2c1nc(Sc1ccccc1)n2CCc1ccccc1 | 614.4* | 17.8 | -22.8 | 7.9 | 0.3
C=C(Cl)COc1ccc2c(CCCC)cc(=O)oc2c1 | 179.1 | 32.9 | -25.2 | 7.2 | x
O=C(c1cccnc1)N1CCCC(Nc2ccc(F)cc2)C1 (stereo unspecified) | 595.3* | 14.1 | -7.3 | 15.6 | -0.5
O=C(CCNS(=O)(=O)c1ccccc1)OCc1nnc(-c2ccccc2)o1 | -3.6 | 6.7 | 11.4 | x | x
Nc1nc(CSc2nnnn2-c2ccc(Cl)cc2)nc(N2CCOCC2)n1 | 376.0* | 8.5 | 10.8 | 0.1 | -0.3
O=C(c1ccc([N+](=O)[O-])cc1)N1CCN(c2ncc(Br)cn2)CC1 | 656.3* | -3.8 | 0.1 | 10.5 | 0.4
O=C(CN1c2cccc3cccc(c23)S1(=O)=O)NC1CCCCC1 | 0.9 | 8.3 | x | x | x
N#C/C(=C\c1c(N(Cc2ccccc2)Cc2ccccc2)nc2ccccn2c1=O)C(N)=O | x | 11.3 | 1.1 | -2.0 | 0.1
COc1ccc(-c2nnc(SCC(=O)N3CCCCC3)o2)cc1 | 542.4* | 38.9 | 14.7 | 1.6 | -0.4
Cc1ccc(OCC(O)Cn2c3ccccc3c3ccccc32)cc1 (stereo unspecified) | 8.3 | 5.4 | 2.6 | 8.1 | x
Cc1cc(NC(=O)CSc2nc(N)c(NC(=O)c3ccco3)c(=O)[nH]2)no1 | -5.9 | 5.4 | -4.7 | x | x
CC(Nc1ccccc1CO)C(=O)Nc1cccc(Cl)c1Cl (stereo unspecified) | -32.3 | 15.6 | -5.8 | 8.9 | x
Cc1nn(C(C)(C)C)c(OC(=O)c2ccc3c(c2)OCO3)c1S(=O)(=O)c1ccccc1 | + | 28.2 | -17.2 | 1.2 | -1.3
Cc1cccc(NC(=O)Nc2ccccn2)c1C | -10.4 | 32.6 | -5.9 | x | x
Cc1ccc2nc3c(cc(C(=O)NCCN4CCOCC4)c(=N)n3CCCN3CCOCC3)c(=O)n2c1 | 674.3* | 16.0 | -10.1 | -2.2 | 0.0
O=C(CCN1CCc2ccccc2C1)Nc1ccc(F)c(F)c1 | 386.2 | 8.8 | -13.3 | x | x
O=C(Nc1ccccc1)c1cc([N+](=O)[O-])ccc1N1CCCCC1 | 16.1 | 22.3 | x | x | x
O=C(CCC(F)(F)F)N1CCCC(CO)(CCc2ccccc2)C1 (stereo unspecified) | 737.6* | 15.0 | 18.0 | 9.8 | 1.1
O=C(Nc1ccccc1)c1ccc(=O)n(Cc2cccc(Cl)c2)c1 | -8.0 | 19.2 | 1.3 | 2.1 | x
O=c1c2ccccc2nc(COc2ccccc2)n1/N=C/c1cn[nH]c1-c1ccccc1 | 647.1* | -10.6 | -13.4 | 20.9 | -0.7
O=C(c1ccc(COc2ccccc2Cl)o1)N1N=C(C(F)F)CC1(O)C(F)F (stereo unspecified) | 438.1* | 21.5 | 5.4 | 10.4 | -0.5
O=C(c1cc2sccc2n1Cc1ccccc1)N1CCCc2ccccc21 | -5.6 | 2.0 | -6.9 | 13.0 | x
Cc1cccc(OCc2nnc(SCC(=O)N3c4ccccc4CC3C)n2C)c1C (stereo unspecified) | 399.8* | 14.7 | 9.5 | -0.9 | 0.2
CCC1=Nc2cc(C(=O)NCc3ccco3)ccc2Sc2ccccc21 | 397.2* | 5.7 | -3.3 | -21.6 | 1.2
COc1ccc(CCNC(=O)COC(=O)/C=C/c2ccc3c(c2)OCO3)cc1OC | -13.6 | 1.9 | x | x | x
O=C(COC(=O)c1ccc([N+](=O)[O-])s1)c1ccc[nH]1 | 516.2* | 36.5 | x | x | -2.9
